Values without a mark were called inactive.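 The calls were made as follows: active = AUC reduced over 20% with Padj below 0.05 in at least 2 of 3 replicates; inactive = otherwise.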

In one assay the test system is Bacteroides clarus. The experiment in a line: growth AUC relative to DMSO control (median of replicates) (fraction); higher = more growth (less inhibition), active = hit call of the paper. The conditions noted are these: 20 µM; 24 h. In a few lines: (§1)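 Gut bacteria were grown singly in mGAM at 37 °C without oxygen, from OD600 0.05, alongside 20 µM compound in 1% DMSO, and OD600 was read each hour for 24 h. Area under the growth curve was normalised to the median of solvent-only wells per plate, or to row and column medians on the industrial chemical plate. The minimum OD was set to 0 beforehand, and the reported value is the median of three biological replicates grown on separate days.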
For `CCCSC(=O)N(CCC)CCC`, the “growth AUC” value was 0.957.
Same read-out and setting: the figure for `CCOP(=S)(OCC)SCCSCC` is 1.01.
Same read-out and setting: the figure for `Nc1c(Cl)c(Cl)c(Cl)c(Cl)c1Cl` is 0.935; for `N#Cc1c(Cl)cccc1Cl` it is 0.979; for `CC(CCl)OP(=O)(OC(C)CCl)OC(C)CCl` (mixture of isomers) it is 0.998.
Still for that read-out and setting: the figure for `CNC(=O)/C(=N/OC)c1ccccc1Oc1ccccc1` is 0.972; for `Clc1c(Cl)c(Cl)c(Cl)c(Cl)c1Cl` it is 1.
Turning to `C#CC(C)(C)NC(=O)c1cc(Cl)cc(Cl)c1`, the “growth AUC” value is 0.949.
For `CNC(=O)Oc1cc(C)c(SC)c(C)c1`, the “growth AUC” value is 1.
On the same count and under the same terms, next, `C[N+](C)(C)CCCl.[Cl-]`: 1.03; `CC(C)(C)c1cc([N+](=O)[O-])cc([N+](=O)[O-])c1O`: 0.742 (active).
Still for that read-out and setting: next, `CCOP(=S)(OCC)SCSc1ccc(Cl)cc1`: 0.972.
Regarding `O=S(=O)(c1ccc(Cl)cc1)c1cc(Cl)c(Cl)cc1Cl`, the “growth AUC” value is 0.935.
With `CCOCCN(C(=O)CCl)C(=C(C)C)c1ccccc1`, the “growth AUC” value was 0.998.
For `CC(C)(O)C(Cl)(Cl)Cl.CC(C)(O)C(Cl)(Cl)Cl.O`, the “growth AUC” value is 1.
In the case of `Nc1cnn(-c2ccccc2)c(=O)c1Cl`, the “growth AUC” value was 0.992.
The same measure, in the same setting: the figure for `CC(C)=CC1C(C(=O)OCN2C(=O)C3=C(CCCC3)C2=O)C1(C)C` (stereo not drawn) is 0.924; for `O=P(OCCCl)(OCCCl)OCCCl` it is 0.986.
On the same count and under the same terms, the figure for `COCc1c(F)c(F)c(COC(=O)[C@@H]2[C@@H](C=C(Cl)Cl)C2(C)C)c(F)c1F` is 1.03; for `ClC1C(Cl)C(Cl)C(Cl)C(Cl)C1Cl` (mixture of isomers) it is 0.932.
With `O=C(O)C1(O)c2ccccc2-c2ccc(Cl)cc21` (stereo not drawn), the “growth AUC” value is 0.935.
Still for that read-out and setting: the figure for `CCC(CC)Nc1c([N+](=O)[O-])cc(C)c(C)c1[N+](=O)[O-]` is 0.942; for `CC(C)(C)c1ccc(CCOc2ncnc3ccccc23)cc1` it is 0.973; for `CCC(C)(NC(=O)c1cc(Cl)c(C)c(Cl)c1)C(=O)CCl` (stereo not drawn) it is 0.895.
For `COc1ccc(/C(=C/C(=O)N2CCOCC2)c2ccc(Cl)cc2)cc1OC`, the “growth AUC” value was 1.
On the same count and under the same terms, next, `CNC(=O)Oc1cccc2c1OC(C)(C)C2=O`: 1.03; `c1coc(-c2nc3ccccc3[nH]2)c1`: 1; `COP(=O)(OC)SCn1c(=O)oc2cc(Cl)cnc21`: 0.983.
Still for that read-out and setting: next, `COC(=O)Nc1nc2ccccc2[nH]1`: 0.991; `S=C1NCCN1`: 0.998; `O=c1[nH]c(Cl)c(Cl)cc1Cl`: 0.967.
On the same count and under the same terms, the figure for `Cc1cccc(C)c1N` is 0.973; for `COP(=O)(OC)Oc1ccc([N+](=O)[O-])cc1` it is 1.03; for `CCOP(=S)(OCC)Oc1ccc2c(C)c(Cl)c(=O)oc2c1` it is 0.957.
In the case of `Clc1cc(Cl)c(Cl)cc1Cl`, the “growth AUC” value is 0.987.
Same read-out and setting: next, `CCN(CC)c1c([N+](=O)[O-])cc(C(F)(F)F)c(N)c1[N+](=O)[O-]`: 0.977; `C[C@@H](Oc1ccc(Oc2ccc(C(F)(F)F)cn2)cc1)C(=O)O`: 1.02; `CCOP(=S)(Oc1cnc(C(C)(C)C)nc1)OC(C)C` (stereo not drawn): 0.94.
As for `Oc1ccc(C(c2ccc(O)cc2)(C(F)(F)F)C(F)(F)F)cc1`, the “growth AUC” value was 0.464 (active).

The next assay has as its system Bacteroides dorei. The assay is described as above. The note with it: 20 µM; 24 h. The gist of the method: as §1
As to `CCCSC(=O)N(CCC)CCC`, the “growth AUC” value is 1.02.
Consider `CCOP(=S)(OCC)SCCSCC`, for which the “growth AUC” value is 0.973.
Same read-out and setting: the figure for `Nc1c(Cl)c(Cl)c(Cl)c(Cl)c1Cl` is 0.956.
As to `N#Cc1c(Cl)cccc1Cl`, the “growth AUC” value was 1.04.
For the molecule `CC(CCl)OP(=O)(OC(C)CCl)OC(C)CCl` (mixture of isomers), the “growth AUC” value is 0.973.
Turning to `CNC(=O)/C(=N/OC)c1ccccc1Oc1ccccc1`, the “growth AUC” value is 0.982.
As to `Clc1c(Cl)c(Cl)c(Cl)c(Cl)c1Cl`, the “growth AUC” value was 1.04.
On the same count and under the same terms, next, `C#CC(C)(C)NC(=O)c1cc(Cl)cc(Cl)c1`: 0.956; `CNC(=O)Oc1cc(C)c(SC)c(C)c1`: 0.971; `C[N+](C)(C)CCCl.[Cl-]`: 0.983.
Same read-out and setting: next, `CC(C)(C)c1cc([N+](=O)[O-])cc([N+](=O)[O-])c1O`: 0.931; `CCOP(=S)(OCC)SCSc1ccc(Cl)cc1`: 0.984; `O=S(=O)(c1ccc(Cl)cc1)c1cc(Cl)c(Cl)cc1Cl`: 0.91.
As for `CCOCCN(C(=O)CCl)C(=C(C)C)c1ccccc1`, the “growth AUC” value was 1.
The same measure, in the same setting: next, `CC(C)(O)C(Cl)(Cl)Cl.CC(C)(O)C(Cl)(Cl)Cl.O`: 0.973.
The same measure, in the same setting: the figure for `Nc1cnn(-c2ccccc2)c(=O)c1Cl` is 0.995.
On the same count and under the same terms, next, `CC(C)=CC1C(C(=O)OCN2C(=O)C3=C(CCCC3)C2=O)C1(C)C` (stereo not drawn): 0.976.
Take `O=P(OCCCl)(OCCCl)OCCCl`: the “growth AUC” value is 0.995.
On the same count and under the same terms, the figure for `COCc1c(F)c(F)c(COC(=O)[C@@H]2[C@@H](C=C(Cl)Cl)C2(C)C)c(F)c1F` is 1.01; for `ClC1C(Cl)C(Cl)C(Cl)C(Cl)C1Cl` (mixture of isomers) it is 1.01.
Still for that read-out and setting: the figure for `O=C(O)C1(O)c2ccccc2-c2ccc(Cl)cc21` (stereo not drawn) is 1.08.
Still for that read-out and setting: the figure for `CCC(CC)Nc1c([N+](=O)[O-])cc(C)c(C)c1[N+](=O)[O-]` is 0.91; for `CC(C)(C)c1ccc(CCOc2ncnc3ccccc23)cc1` it is 0.921.
`CCC(C)(NC(=O)c1cc(Cl)c(C)c(Cl)c1)C(=O)CCl` (stereo not drawn): the “growth AUC” value was 0.967.
Same read-out and setting: the figure for `COc1ccc(/C(=C/C(=O)N2CCOCC2)c2ccc(Cl)cc2)cc1OC` is 0.93; for `CNC(=O)Oc1cccc2c1OC(C)(C)C2=O` it is 1.02.
The same measure, in the same setting: the figure for `c1coc(-c2nc3ccccc3[nH]2)c1` is 0.919; for `COP(=O)(OC)SCn1c(=O)oc2cc(Cl)cnc21` it is 1.02.
Same read-out and setting: the figure for `COC(=O)Nc1nc2ccccc2[nH]1` is 1.01; for `S=C1NCCN1` it is 1.06; for `O=c1[nH]c(Cl)c(Cl)cc1Cl` it is 0.991.
With `Cc1cccc(C)c1N`, the “growth AUC” value is 1.01.
Turning to `COP(=O)(OC)Oc1ccc([N+](=O)[O-])cc1`, the “growth AUC” value is 1.02.
As to `CCOP(=S)(OCC)Oc1ccc2c(C)c(Cl)c(=O)oc2c1`, the “growth AUC” value is 0.98.
On the same count and under the same terms, the figure for `Clc1cc(Cl)c(Cl)cc1Cl` is 0.981; for `CCN(CC)c1c([N+](=O)[O-])cc(C(F)(F)F)c(N)c1[N+](=O)[O-]` it is 0.956; for `C[C@@H](Oc1ccc(Oc2ccc(C(F)(F)F)cn2)cc1)C(=O)O` it is 1.02.
Still for that read-out and setting: the figure for `CCOP(=S)(Oc1cnc(C(C)(C)C)nc1)OC(C)C` (stereo not drawn) is 1.02; for `Oc1ccc(C(c2ccc(O)cc2)(C(F)(F)F)C(F)(F)F)cc1` it is 0.154 (active).
